This note sets out measurements from PubChem BioAssay (NCATS).

The viability is a read-out of living cells in per cent, often relative to untreated cells.

Inconclusive results are not listed. Activity calls are given as the source filed them. Calls come from the whole dose curve; as a rule, active = well fitted inhibition curve with a large enough effect; inconclusive = small, poorly fitted or top-dose-only effect; inactive = no such curve, though single readings can be large or run the other way. Non-standard residues stand in square brackets, D forms with d. Residues, ends and D or L forms follow the SMILES beside them.
Potency is the fitted concentration of half-maximal effect.

The experiment is described as follows: BET inhibitor-based combinations targeting novel dependencies in MECOM-rearranged (r) AML: SET-2 cell line (AID 2202231). Note: nearly all actives have a fitted effect of over 35% in size. To be noted: SET-2 AML cells viability, CellTiter-Glo luminescence, 48 h; viability: active compounds read low, series mostly up to about 46 µM. The source says: Ecotropic viral insertion site 1 (EVI1) is located on chromosome 3q26.2 as part of the MECOM (MDS and EVI1 complex) locus. Under normal hematopoiesis, EVI1 is a regulator of hematopoietic stem cell maintenance and self-renewal and EVI1 levels decrease as the cells differentiate. In approximately 5-10% of de novo acute myeloid leukemia (AML) EVI1 is aberrantly expressed, including Chromosomal inv(3)(q21;q26.2) or t(3;3)(q21;q26.2) alterations (MECOM-r) that account for about 50% of AML with EVI1 overexpression 31. AMLs with high levels of EVI1 have a poor prognosis and an overall survival time averaging between 10-14 months. EVI1 overexpression confers resistance in leukemia cells, highlighting the need to develop new targeted therapies for EVI1 overexpressing AMLs.
Here, we performed an unbiased chemical drug screening by evaluating the single agent activity of a collection of 2,480 oncology-focused, approved and investigational drugs (NCATS Mechanism Interrogation Plates, MIPE v5.0) against a panel of seven AML cell lines. These included four MECOM-r cell-lines (AML-191, AML-194, UCSD-AML1 and HNT-34) and three non-MECOM-r AMLs (MV4-11, OCI-AML3 and SET-2). Exploiting the mechanistic redundancy built in the library, we identified target-level sensitivities in MECOM-r AML cells and relative activity as compared to other AML subtypes.
A collection of 2480 mechanistically annotated dugs (MIPE v5.0) was used to screen four 3q26.2 rearranged AML cell lines and three non-3q26.2 rearranged AML cell lines. This library purposely exploits redundancy by including multiple inhibitors of key onco-targets, while simultaneously encompassing mechanistic diversity, targeting more than 800 distinct mechanisms of action. Briefly, cells were seeded in 5 uL of growth media using a Multidrop Combi dispenser into 1536 well white polystyrene tissue culture treated plates (Corning) at a density of 500cells/well. For each cell-line, for each of the 2480 drugs in MIPE v5.0 library, an 11-point dose curve was generated via a 1536 pin-tool. Plates were incubated for 48 hr at standard incubator conditions, covered by a stainless steel gasketed lid to prevent evaporation. Cell viability was determined by luminescence based, Cell Titer Glo assay (Promega). In detail, 3 uL of Cell Titer Glo were added to each well and plates were incubated at room temperature for 15 min with a stainless-steel lid in place. Luminescence readings were taken using a Viewlux (PerkinElmer) with a 2 s exposure time per plate. Compound dose-response curves were normalized to DMSO and empty well controls on each plate. Quantitative drug activity data from dose-response curves was determined utilizing area Under the Curve (AUC) and Z-transformed AUC (Z-AUC, a mean-centering transformation applied to each individual cell-line screened).
For orientation: Cellular ATP, detected with luciferase, serves as a proxy for viable cell number.
In the case of `CCC[C@H](Nc1nc(-c2ccc(NC(=O)NCC)c(OC)c2)ncc1C)c1cccnc1`, the Potency was 0.118 µM (active).

As for `CN(C)c1cc(NC(=O)CNC(C)(C)C)c(O)c2c1C[C@H]1C[C@H]3[C@H](N(C)C)C(=O)C(C(N)=O)=C(O)[C@]3(O)C(=O)C1=C2O`, the viability is 74.8% (inactive).

As for `C=CC(=O)Nc1cccc(Nc2nc(Nc3ccc(N4CCN(C(C)=O)CC4)cc3OC)ncc2C(F)(F)F)c1`, the Potency was 14.8 µM (active).

With `Cc1cc(C(=O)NOCCO)c(Nc2ccc(I)cc2F)n(C)c1=O`, the viability is 96.3% (inactive).

For `C[C@H](NC(=O)CCC(F)(F)F)C(=O)N[C@@H]1C(=O)N(CCO)c2ncccc2-c2ccccc21`, the viability was 95.9% (inactive).

For `O=C(Nc1cc(Oc2cc(F)c(NC(=O)C3(C(=O)Nc4ccc(F)cc4)CC3)cc2F)ccn1)C1CC1`, the Potency was 11.8 µM (active).

For `CC(C)=CCC[C@](C)(O[C@@H]1O[C@H](CO[C@@H]2O[C@H](CO)[C@@H](O)[C@H](O)[C@H]2O)[C@@H](O)[C@H](O)[C@H]1O)[C@H]1CC[C@]2(C)[C@@H]1[C@H](O)C[C@@H]1[C@@]3(C)CC[C@H](O[C@@H]4O[C@H](CO)[C@@H](O)[C@H](O)[C@H]4O[C@@H]4O[C@H](CO)[C@@H](O)[C@H](O)[C@H]4O)C(C)(C)[C@@H]3CC[C@]12C`, the viability is 121% (inactive).

Turning to `C[C@@]12O[C@@H](C[C@]1(O)CO)n1c3ccccc3c3c4c(c5c6ccccc6n2c5c31)CNC4=O`, the Potency was 0.417 µM (active).

As for `CC(C)c1c(-c2ccccc2)nc2c(C#N)c[nH]n2c1=O`, the viability was 118% (inactive).

In the case of `NC(=S)N/N=C/c1ncccc1N`, the Potency was 16.6 µM (active).

On to `COc1ccc2c(c1)c(C1=C(c3c[nH]c4ccccc34)C(=O)NC1=O)cn2CCCN(C)C`, for which the Potency is 23.5 µM (active).

`Cc1ccc(NS(=O)(=O)c2cccc(C#N)c2)c2[nH]cc(C#N)c12`: the Potency was 14.8 µM (active).

In the case of `NC(=O)c1nc(F)c[nH]c1=O`, the viability was 119% (inactive).

With `NS(=O)(=O)Oc1ccc2c3c(c(=O)oc2c1)CCCCC3`, the viability is 105% (inactive).

On to `CCn1c(=O)c2c(nc(/C=C/c3ccc(OC)c(OC)c3)n2C)n(CC)c1=O`, for which the viability is 107% (inactive).

Regarding `C[C@@]12C(=O)OC(=O)[C@]1(C)[C@H]1CC[C@@H]2O1`, the Potency was 4.17 µM (active).

`Cc1ccc(S(=O)(=O)Nc2cc(C(F)(F)F)ccc2C(=O)Nc2nc(-c3ccccc3)cs2)cc1`: the Potency is 14.8 µM (active).

Turning to `Cc1cc(-c2nc3cc(F)ccc3s2)ccc1NC(=O)[C@@H](N)CCCCN`, the Potency was 13.2 µM (active).

With `Nc1nc(OC(c2ccc(-c3cccc(F)c3)cc2)C(F)(F)F)cc(-c2ccc(C[C@H](N)C(=O)O)cc2)n1` (stereo not given in full), the viability was 120% (inactive).

Turning to `O=C(NCc1ccc(S(=O)(=O)c2cccc(C(F)(F)F)c2)cc1)c1cnc2[nH]ncc2c1`, the viability was 110% (inactive).

Turning to `C[C@H](Nc1nc(N[C@H](C)C(F)(F)F)nc(-c2cccc(Cl)n2)n1)C(F)(F)F`, the viability was 120% (inactive).

For `CO[C@H]1/C=C/O[C@@]2(C)Oc3c(C)c(O)c4c(O)c(c5c(nc6cc(C)ccn65)c4c3C2=O)NC(=O)/C(C)=C\C=C\[C@H](C)[C@H](O)[C@@H](C)[C@@H](O)[C@@H](C)[C@H](OC(C)=O)[C@@H]1C`, the viability is 111% (inactive).

`FC(F)(F)c1ccc(CNc2ccc(Cc3c[nH]c4ncc(Cl)cc34)cn2)cn1`: the viability was 110% (inactive).

For `O=C1NC(=O)/C(=C\c2ccc(-c3ccc(F)cc3)o2)S1`, the Potency was 20.9 µM (active).

As to `CC(C)NC(=O)C1CCC(n2c(NC(=O)c3ccc(F)cc3)nc3ccc(CN4CCC(C(C)(C)O)CC4)cc32)CC1` (stereo not given), the viability was 121% (inactive).

For the compound `COc1ccccc1C(=O)Nc1cc2c(cc1N1CCNC[C@H]1C)n(C)c(=O)n2C`, the viability is 103% (inactive).

On to `COC(=O)N[C@@H](C)CNc1nccc(-c2cn(C(C)C)nc2-c2cc(Cl)cc(NS(C)(=O)=O)c2F)n1`, for which the Potency is 2.63 µM (active).

As for `C=C1CCC2[C@](C)(CO)C(O)CC[C@]2(C)C1C/C=C1/C(=O)OCC1O` (stereo not given in full), the Potency was 14.8 µM (active).

With `C=C(c1ccc(C(=O)O)cc1)c1cc2c(cc1C)C(C)(C)CCC2(C)C`, the viability is 115% (inactive).

Consider `COC1CC(C(=O)c2ccc3c(N)ncc(-c4ccc(-c5cnn(C)c5)cc4)c3n2)C1` (stereo not given), for which the viability is 92.9% (inactive).

Consider `CC1=C2[N-][C@H]([C@H](CC(N)=O)[C@@]2(C)CCC(=O)NC[C@@H](C)OP(=O)([O-])O[C@H]2[C@@H](O)[C@@H](n3cnc4cc(C)c(C)cc43)O[C@@H]2CO)[C@]2(C)N=C(C(C)=C3N=C(C=C4N=C1[C@@H](CCC(N)=O)C4(C)C)[C@@H](CCC(N)=O)[C@]3(C)CC(N)=O)[C@@H](CCC(N)=O)[C@]2(C)CC(N)=O.O.[Co+2]`, for which the viability was 95.1% (inactive).

For `C=CC(=O)N1CC/C(=C\c2ccc(F)c([N+](=O)[O-])c2)C(=O)/C(=C/c2ccc(F)c([N+](=O)[O-])c2)C1`, the Potency is 0.148 µM (active).

Regarding `CNC(=O)c1c(C)oc2cc(Oc3ncnc4cc(OC)c(OC)cc34)ccc12`, the viability is 116% (inactive).

Take `CC(C)C[C@@H]1NC(=O)[C@@H](C(C)C)NC(=O)[C@@H]2CCCN2C(=O)[C@@H](CC(=O)O)NC(=O)[C@@H](Cc2c[nH]c3ccccc23)NC1=O` (cyclo(L[dW][dD]P[dV])): the viability was 110% (inactive).

With `COc1cc(C)[nH]c(=O)c1CN1CCc2c(Cl)cc([C@H](OC)C3COC3)c(Cl)c2C1=O`, the viability is 112% (inactive).

`C[C@H](NC(=O)[C@H]1NCC[C@@H]1O)c1ccc(-c2noc(CCC3CCCC3)n2)cc1`: the outcome was “inactive; activator; fitted 0.0033 uM”.

As for `COc1cc(OC)cc(N2CCN(C(=O)Nc3nc4cc(F)ccc4nc3OC)CC2)c1`, the Potency is 1.32 µM (active).

As for `COc1cc(-c2cn(C)c(=O)c3cnccc23)cc(OC)c1CN(C)C`, the viability is 106% (inactive).

Take `CC1(C)O[C@@H]2C[C@H]3[C@@H]4C[C@H](F)C5=CC(=O)C=C[C@]5(C)[C@H]4[C@@H](O)C[C@]3(C)[C@]2(C(=O)CO)O1`: the viability is 108% (inactive).

As for `Cn1cc(-c2cnc3ccc4ccc(CS(=O)(=O)NCc5ccccn5)cc4c(=O)c3c2)cn1`, the Potency is 16.6 µM (active).
